Source: PubChem
Compounds with a hit are over-represented: about 2.4% of the library has one in this group of screens.
D2 PAM-1: positive allosteric modulators of human D2 dopamine receptor | HEK293 T-REx D2, calcium flux, EC20 dopamine potentiation | P14416 | AID 485347 | potentiation, % at 10 µM | actives 0.34% (n = 340,000);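 active means potentiation over 3 SD above the plate norm, cut at about 30% in these data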
Target sequence (P14416 whole entry, looked up): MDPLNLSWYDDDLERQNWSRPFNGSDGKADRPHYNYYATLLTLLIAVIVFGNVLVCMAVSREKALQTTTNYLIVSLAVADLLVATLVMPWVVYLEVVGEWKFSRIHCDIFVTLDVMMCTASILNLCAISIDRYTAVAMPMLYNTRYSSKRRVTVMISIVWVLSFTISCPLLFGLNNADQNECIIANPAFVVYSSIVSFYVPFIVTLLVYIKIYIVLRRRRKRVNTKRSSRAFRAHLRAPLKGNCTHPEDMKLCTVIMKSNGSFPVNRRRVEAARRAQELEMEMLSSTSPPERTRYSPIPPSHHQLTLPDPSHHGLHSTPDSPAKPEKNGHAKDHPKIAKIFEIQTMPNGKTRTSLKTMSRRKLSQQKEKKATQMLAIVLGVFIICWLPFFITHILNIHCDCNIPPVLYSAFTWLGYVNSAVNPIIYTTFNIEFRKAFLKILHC
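Tetracycline-induced HEK293 T-REx cells force-coupled to calcium signalling expressed D2; compounds were pin-added after a 10 s baseline, read kinetically 180 s, then an EC20 dopamine challenge followed with a further 180 s calcium read.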
D2 ag-1: agonists of human D2 dopamine receptor. activation, % at 2 µM. HEK293 T-REx D2 cells, calcium flux agonist mode. P14416. actives 0.53% (n = 340,000);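 active means activation over 3 SD above normal in the single-dose calcium agonist read, cut at about 30% in these data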
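Tetracycline-induced HEK293 T-REx cells with force-coupled D2 receptor, plated overnight at 30 C, loaded with no-wash calcium dye. After a 10 s baseline, compound was pin-added and calcium flux read kinetically for 180 s; calcium rises flagged agonists.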
D2 ag-2: human D2 receptor agonism in beta-arrestin assay. P14416. DiscoveRx PathHunter D2 beta-arrestin, luminescence, 90 min; 100% = 57 uM dopamine signal. activation, % (concentration not given with the values). actives 0.084% (n = 360,000); in the data active means activation above about 40%; inconclusive means between about 15% and that limit
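Agonist mode: compounds alone added to overnight-plated D2 PathHunter cells for 90 min at 37 C, with 57 uM final dopamine (EC100) defining full response. Beta-arrestin recruitment detected by chemiluminescent reagent, read after 1 h at ambient temperature.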
D2 antagonist: antagonists of human D2 dopamine receptor. inhibition, % at 10 µM. actives 2% (n = 340,000). HEK293 TREx D2 cells, calcium flux, dopamine EC80. P14416; in the data active means inhibition above about 30%; inactive means below that, where a call was filed
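Antagonism is scored as inhibition of an EC80 dopamine-evoked calcium signal in a force-coupled, tetracycline-inducible HEK293 T-REx D2 line, with compound present 180 s before agonist.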
D2 PAM-2: potentiates the human D2 dopamine receptor allosterically | actives 0.23% (n = 360,000) | DiscoveRx D2 beta-arrestin cells, luminescence, 90 min; 100% = 57 uM dopamine signal | potentiation, % (test concentration not listed) | AID 624464; in the data active means potentiation above about 50%; inconclusive means mostly about 30% to 49%
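PathHunter beta-arrestin assay in DiscoveRx D2 cells. Compounds were added with an EC20 of dopamine (50 nM final) for 90 min at 37 deg C. Luminescence was read 1 h after detection reagent, with 57 uM dopamine as the EC100 control.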
Numbers stand for hits; - = inactive; ? = inconclusive; . = no result shown.

SMILES	D2 PAM-1	D2 ag-1	D2 ag-2	D2 antagonist	D2 PAM-2
Cc1c(NC(=O)c2ccc(Br)o2)c(=O)n(-c2ccccc2)n1C	31	-	-	-	-
COc1ccc2c(c1)c1c(c(=O)n(-c3ccccc3)c(=O)n1CC(=O)NCCC1=CCCCC1)n2C	-	-	.	.	.
COc1cccc(C(=O)NC2CC3CCCC(C2)N3CC(=O)Nc2ccccc2C(F)(F)F)c1 (configuration not stated)	-	-	-	-	-
CC(C)OC(=O)CSc1nnc2c3ccccc3n(C)c2n1	-	-	-	37	-
Cc1cccc(C)c1OCCN1C(=O)NC(C)(c2ccccc2)C1=O (configuration not stated)	39	-	-	-	-
COc1cc(Cl)c(C)cc1NC(=O)CSc1cc(=O)n(C)c2cc(Cl)ccc12	-	-	.	.	.
CC(=C/c1ccccc1)/C=N/NC(=O)c1ccc2nc[nH]c2c1	-	-	-	-	-
COc1ccc(/C=C2\CC/C(=C\c3ccc(OC)c(OC)c3)C2=O)cc1OC	-	-	-	-	-
CCOc1ccccc1C(O)C1=CC(=O)c2ccccc2C1=O (configuration not stated)	.	.	-	.	58
CCSc1ccc2c(c1)N(CCCN1CCN(C)CC1)c1ccccc1S2	-	-	-	83	-
O=C(COc1cccc(Cl)c1)N1CCC(c2nc3ccccc3o2)CC1	-	-	.	.	.
CCN(CC)S(=O)(=O)c1ccc(O)c(NC(=O)CN2CCc3ccccc3C2)c1	-	-	-	-	-
CN(C)C1=NC[C@H](Cc2ccccc2)N1CCc1cccc(F)c1	-	-	-	-	-
Cc1ccc(-n2c(=O)cc(N3CCN(c4ccccc4Cl)CC3)[nH]c2=O)cc1	-	.	.	.	.
CCOC(=O)c1c(NC(=O)c2cc(=O)c3c(C)cc(C)cc3o2)sc2c1CCC2	-	-	.	.	.
CCOc1ccccc1NC(=O)CN(CCc1ccccc1)S(=O)(=O)c1ccc(C)cc1	-	-	.	.	.
O=C(CSc1nnc(-c2ccc(O)cc2)o1)c1ccc(Br)cc1	-	-	.	.	.
COc1cccc2[nH]c(C(=O)NCc3ccccc3)cc12	-	-	-	41.7	-
O=C(CSc1nc2ccccc2nc1Cc1ccc(Cl)cc1)N1CCN(c2ccccc2F)CC1	-	-	.	.	.
O=c1c(Cc2ccc(F)cc2)c(O)ccn1Cc1ccc(Cl)cc1Cl	-	-	-	44	-
Cc1ccc(C)c(CN2C(=O)c3ccccc3S(=O)(=O)c3ccc(C(=O)NCc4ccccc4)cc32)c1	-	-	.	.	.
COc1cc(/C=C2\SC(=Nc3ccc(O)cc3)NC2=O)cc(OC)c1O	-	47.0	-	-	-
Cc1ccc2onc(CC(=O)N(C)c3ccccc3)c2c1	-	-	.	.	.
Cn1nnnc1Sc1ncnc2scc(-c3ccccc3)c12	-	-	-	-	-
COc1ccccc1/C=C/C(=O)Nc1ccc2c(c1)OCCO2	-	-	-	34	-
SMILES	D2 PAM-1	D2 ag-1	D2 ag-2	D2 antagonist	D2 PAM-2
C/C(N)=C(/C#N)C(=O)CSc1nnc(Nc2ccccc2)s1	-	-	-	48.6	-
CCOC(=O)C1(Cc2ccccc2)CCN(Cc2nccn2CC)CC1	-	-	-	65	-
CCOC(=O)c1[nH]c2ccccc2c1NC(=O)c1cc(OC)c(OC)c(OC)c1	.	.	-	.	-
COC(=O)c1sc2cccc(F)c2c1S(=O)(=O)N1CCN(c2ccccc2OC)CC1	-	-	.	.	.
CCOc1ccc(OCC)c(NC(=O)C2CCN(S(=O)(=O)c3cn(C)cn3)CC2)c1	-	-	.	.	.
C=CCn1c(-c2csc(-c3ccccc3)n2)n[nH]c1=S	48.4	-	-	-	-
Cc1cccc(C)c1NC(=O)CSCc1cnn(-c2ccccc2)c1-n1cccc1	-	-	.	.	.
CCn1ncc(C2=NOC(C(=O)NCc3ccc(OC)cc3)C2)c1C (configuration not stated)	-	31.0	-	-	-
O=C(CC1SCCNC1=O)Nc1cc(Cl)cc(Cl)c1 (configuration not stated)	.	.	-	.	-
CCN(C(=O)COC(=O)/C(C#N)=C/c1ccc(OC)cc1)C1CCS(=O)(=O)C1 (configuration not stated)	-	-	-	36	-
O=C1CCCC/C1=C/Nc1cccc(C(F)(F)F)c1	-	-	-	34	-
Clc1ncccc1-c1nc2ccccc2s1	66	-	-	-	-
CCOC(=O)c1ccccc1NC(=O)c1sc2ncn(CC)c(=O)c2c1C	-	-	.	.	.
COc1cccc(-c2cn3c(n2)sc2cc(C(=O)NC4CCCCCC4)ccc23)c1	-	-	.	.	.
O=C(CCCN1CCOC(c2ccccc2)C1)c1ccc(F)cc1 (configuration not stated)	-	-	-	49	-
CCCOC(=O)Nc1nnc(CCC)s1	-	-	-	44	-
CCCCOC(=O)/C=C/c1ccc(OC(=O)OC)c(OC(=O)OC)c1	-	-	-	73.5	-
Cc1ccccc1C(=O)NC1CC2CCC(C1)N2Cc1ccccc1 (configuration not stated)	-	-	-	72	-
O=C(CNC(=O)c1ccco1)NCC(=O)OCc1c(F)cccc1Cl	-	-	-	-	-
O=C(CCN1C(=O)c2ccccc2S1(=O)=O)N1CCN(c2ccccc2)CC1	-	-	-	-	-
CC1Cc2nc(SCC(=O)N3CCc4ccccc43)n(C)c(=O)c2S1 (configuration not stated)	-	-	-	-	-
COc1ccc(Cl)cc1NC(=O)c1cc(S(=O)(=O)N2CCCC2)cn1C	-	-	-	-	-
CCc1cccc(NC(=O)C2CCN(S(=O)(=O)c3ccc4c(c3)NC(=O)CO4)CC2)c1	-	-	-	30	-
CNCCC=C1c2ccccc2CCc2ccccc21	-	-	-	42	-
CCCCc1c(O)nc(N2CCN(Cc3ccccc3)CC2)[nH]c1=O	.	.	-	.	-
SMILES	D2 PAM-1	D2 ag-1	D2 ag-2	D2 antagonist	D2 PAM-2
O=C(Cc1ccc([N+](=O)[O-])cc1)Nc1ccc(Cl)cc1	-	-	-	-	-
CCCCOC(=O)c1ccc(Nc2nc3ccccc3c3nnc(C)n23)cc1	.	-	.	.	.
Cc1cc2oc(C(=O)Nc3nonc3C)c(C)c2cc1Cl	33.8	-	-	-	-
CCc1ccc(-c2cc(C)no2)cc1S(=O)(=O)NCCCN1CCN(c2ccccc2)CC1	-	72	-	51	-
CCN(CC)CCCNC(=S)N1CCN(c2nc3ccccc3n2CC)CC1	-	-	-	48	-
Nc1nc(N)c2c(ccc3nccc32)[nH]1	-	-	-	-	52.2
COc1cc(OC)c(NC(=O)C(NS(=O)(=O)c2cccc3nsnc23)c2ccccc2)cc1Cl (configuration not stated)	-	-	.	.	.
Cc1ccccc1NC(=O)c1nc(S(C)(=O)=O)ncc1N(Cc1ccco1)Cc1sccc1C	-	-	.	.	.
